# Bioassay records: PubChem BioAssay, National Center for Advancing Translational Sciences (NCATS)
# Methyltransferases – Primary Screen for Target Class Profiling of Small Molecule Inhibitors of Methyltransferases; calls only at 40 µM; purified enzyme, MTase-Glo SAH luminescence; stronger effect = lower value; hit rate 3.9% among 25,000; AID 1745853, 2022; call rule not given here
#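 Each enzyme was assayed with SAM and its substrate. SAH formation detected by MTase-Glo luminescence; single-point 40 uM screen[…].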
# MTase-Glo ctr – detection enzyme interference, methyltransferase counter-screen | hit rate 6% among 180 | shares compounds with Methyltransferases | Potency, µM (series often up to 57.3 µM), inactives show at the top dose activity change, negative = inhibition, actives largely listed as inhibitors | MTase-Glo coupled enzymes, SAH conversion luminescence, no MTase; active = well fitted inhibition curve with a large enough effect; note: potency is the fitted concentration of half-maximal effect
# The depositor's hits bear a star; i = inactive; + = active, no number; [ ] = remark or other dose. The sample as a whole holds a higher share of hits than the screen did. % is set by controls: 0 for no effect and ±100 for the full control effect.
SMILES,Methyltransferases,others
CCc1ccc(CNC(=O)c2ncn3c2C(=O)N(C2CC2)C(C)(C(=O)NCc2ccc(F)cc2)C3)cc1 (stereo not drawn),i,
CC(C)Cn1c(=O)c2ccccc2n2c(=O)n(CC(=O)NCc3ccccc3)nc12,i,
Cc1cnccc1NCCn1ccnc1-c1cc2n(n1)CCCNC2,+,MTase-Glo ctr=-2.3%
CC1(C(=O)NC2CCCCCCC2)Cn2c(ccc2-c2ccco2)C(=O)N1Cc1ccccc1F (stereo not drawn),i,
COc1ccc(CCN2C(=O)c3cc4ccccc4n3CC2(C)C(=O)NC2CCCC2)cc1OC (stereo not drawn),i,
CNC(=O)N1CCC(C2CCN(C(=O)NCc3cccc(OC)c3)C2)CC1 (stereo not drawn),i,
COc1ccc(NC(=O)N2CCCC(CN3CCC(C)CC3)CC2)cc1 (stereo not drawn),i,
O=C(CC1CCCC1)N1CCC(c2noc(-c3cnccn3)n2)C1 (stereo not drawn),i,
O=C(OCc1ccccc1)N1CCOCC12CCN(Cc1c[nH]c3ccccc13)CC2,+,MTase-Glo ctr=3.0%[85.7 µM]
CN1C(=O)CCCCC1C(=O)NCCN1CCCCC1 (stereo not drawn),i,
COc1ccc(NC(=O)C(C)(C)Oc2nn(CC3CC3)c3ccc(CN4CCCC4)cc23)cc1,+,MTase-Glo ctr=4.9%
CCCCNC(=O)C1CCc2sc(C(=O)N3CCCCC3)cc2C1 (stereo not drawn),i,
COc1ccccc1CC(=O)N1CCCc2ncc(C(=O)Nc3cccc(Cl)c3)cc21,+,MTase-Glo ctr=3.8%[85.7 µM]
CC(C)c1ccc(N2C(=O)c3cc(-c4ccccc4)nn3CC2(C)C(=O)NCc2ccccc2)cc1 (stereo not drawn),i,
Cn1c(COc2cccc(CN3CCCC3)c2Cl)nnc1C1CC(N)C1 (stereo not drawn),+,MTase-Glo ctr=-4.7%
CCC(O)C1CCN(C(=O)c2cnn3cc(CN(CC)CC)cnc23)CC1 (stereo not drawn),i,
NC(=O)CN1C(=O)[C@@H]2CN(C(=O)c3cccs3)CCN2C1=O,i,
COC(=O)c1ncn2c1C(=O)N(Cc1cccc(OC)c1OC)C(C)(C(=O)NC1CCCC1)C2 (stereo not drawn),i,
CC(C)CCNC(=O)C1(C)Cn2c(cc3ccccc32)C(=O)N1Cc1cccc(F)c1 (stereo not drawn),i,
CC1(C(=O)NC2CCCCC2)Cn2nc(-c3ccco3)cc2C(=O)N1Cc1ccccc1F (stereo not drawn),i,
O=C(NCC1CCN(c2cc(-c3ccccc3)[nH]n2)CC1)c1ccc2nc[nH]c2c1,i,
Cc1ccc(-c2n[nH]n3c2nc(=O)c2ccc(C(=O)NCCc4cccs4)cc23)cc1,i,
CCn1cc(CN2CCN(C(=O)CCc3ccccc3)CC2)ccc1=O,i,
COc1cccc(C2c3cccn3-c3sc4c(c3CN2C(=O)Nc2ccccc2C)CCCC4)c1 (stereo not drawn),i,
CC(CCc1ccccc1)NC(=O)CCn1ccc2cc(S(=O)(=O)N3CCCC3)ccc21 (stereo not drawn),i,
SMILES,Methyltransferases,others
c1ccc(CO[C@H]2COCCN(c3nc4ccccc4o3)C2)cc1,+,MTase-Glo ctr=-3.9%[85.7 µM]
CC(C)n1nc(CNC(=O)c2ccc(F)c(F)c2)c2ccccc21,i,
CCOc1ccc(N2C(=O)c3cc4sccc4n3CC2(C)C(=O)NC2CCCC(C)C2C)cc1 (stereo not drawn),i,
Cn1c(C(=O)Nc2ccc3c(c2)OCO3)cc2c1CCN(Cc1cccc(F)c1)C2,i,
COc1ccc(OCc2cc(C(=O)NC(CO)C(C)C)no2)c2ccccc12 (stereo not drawn),+,MTase-Glo ctr=2.3%
Cc1ccc(NC(=O)Cn2nc3n(CCc4ccccc4)c(=O)c4ccccc4n3c2=O)cc1C,i,
CCc1cc2c(cc3n2CC(C)(C(=O)NC2CCCCC2)N(CCc2ccc(Cl)cc2)C3=O)s1 (stereo not drawn),i,
CCOC(=O)c1cc2n(n1)CC(C)(C(=O)NC1CCCCC1)N(Cc1ccccc1OCC)C2=O (stereo not drawn),i,
Cc1ccc(N2C(=O)CSc3c(c4ccccc4n3C)C2C(=O)NCCC(C)C)cc1C (stereo not drawn),i,
COc1cccc(C(=O)Cn2nc3n(Cc4ccc(C)cc4)c(=O)c4ccccc4n3c2=O)c1,i,
COc1cccc(OC)c1-c1cc(C(=O)N[C@@H](CC(C)C)C(=O)O)nn1-c1ccnc2cc(Cl)ccc12,i,
c1ccc(CC2=NOC3(CCN(Cc4c[nH]c5ccccc45)CC3)C2)cc1,i,
CSc1ccc(CN2C(=O)c3cc4ccccc4n3CC2(C)C(=O)NCc2ccccc2)cc1 (stereo not drawn),i,
N#Cc1cc(CN2CCCC(C(=O)Nc3cccc(-c4ccc(F)cc4)c3)C2)c[nH]1 (stereo not drawn),+,MTase-Glo ctr=-5.4%
COCCn1ccc2c(C3=CCOCC3)nc(-c3cccc4[nH]ccc34)cc21,+,MTase-Glo ctr=-5.9%[85.7 µM]
CCCC1c2cccn2CCN1C(=O)Nc1ccccc1 (stereo not drawn),i,
CN1CCCC2(C1)CN(C)c1ccc(C(=O)NCC3CCCCC3)cc12 (stereo not drawn),+,MTase-Glo ctr=-1.2%[85.7 µM]
COc1ccc(-c2cc3n(n2)CC(C)(C(=O)NCc2ccccc2)N(CCCOC(C)C)C3=O)cc1 (stereo not drawn),i,
O=C1OCC2(CCN(Cc3c[nH]c4ccccc34)C2)N1Cc1ccccc1 (stereo not drawn),i,
COc1cccc(CN2C(=O)c3nc4ccccc4n3CC2(C)C(=O)NC2CCCC2)c1OC (stereo not drawn),i,
CC(C)n1nc(OC(C)(C)C(=O)Nc2ccccn2)c2cc(CN3CCOCC3)ccc21,i,
COc1cccc(N2CCN(C(=O)CCC[C@@H]3[C@H]4CCCN5CCC[C@@H](CN3C)[C@@H]45)CC2)c1,i,
